Key:
[1] = system: Falciformispora senegalensis CBS197.79; test: growth relative to untreated control; higher = less inhibition, active = 20 or less
Summary of the method: (§1)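 For each test, a hyphal fragment suspension of M. mycetomatis MM55 or F. senegalensis CBS197.79 was prepared in colourless RPMI 1640 with L-glutamine and MOPS at 68–72% transmission at 660 nm. Exposure to compound at 100 or 25 µM ran for 7 days at 37 °C in 96-well plates, followed by viability reading with MTS (2 h, 490 nm) or resazurin (600 nm). Growth corresponds to metabolic activity relative to the untreated growth control after correction of both with a blank of medium and dye.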

[2] = system: Madurella mycetomatis MM55; test: as above
Summary of the method: as §1

SMILES | growth ([1]; 25 µM) | growth ([1]; 100 µM) | growth ([2]; 25 µM) | growth ([2]; 100 µM)
COc1ccc(CCNc2nccc(-c3cc(Cl)cc(C(F)(F)F)c3)n2)cc1 | 87.1% (inactive) | 94.6% (inactive) | 110% (inactive) | 116% (inactive)
C[C@H]1O[C@@H](O[C@H]2[C@@H](O)C[C@H](O[C@H]3[C@@H](O)C[C@H](O[C@H]4CC[C@@]5(C)[C@H](CC[C@@H]6[C@@H]5C[C@@H](O)[C@]5(C)[C@@H](C7=CC(=O)OC7)CC[C@]65O)C4)O[C@@H]3C)O[C@@H]2C)C[C@H](O)[C@@H]1O | 99.5% (inactive) | 106% (inactive) | 82.1% (inactive) | 90.8% (inactive)
c1ccc(CCc2nc3cccnc3n2C2CCN(C3CCN(Cc4ccccc4)CC3)CC2)cc1 | 86.3% (inactive) | 49.8% (inactive) | 63.2% (inactive) | 5.59% (active)
CC(C)Nc1ncc2nc(Nc3cc(Cl)cc(C(F)(F)F)c3)n(C3CCNCC3)c2n1 | 90.2% (inactive) | 69.2% (inactive) | 118% (inactive) | 4.67% (active)
Nc1nc(S)c2[nH]cnc2n1 | 106% (inactive) | 103% (inactive) | 71.8% (inactive) | 92.8% (inactive)
Fc1cccc(-c2ccc3c(c2)CC(NCc2c[nH]c4cnccc24)C3)c1 (centres undefined) | 6.11% (active) | 14.3% (active) | 5.29% (active) | 5.16% (active)
CC(=O)Oc1ccccc1C(=O)Nc1ncc([N+](=O)[O-])s1 | 97.4% (inactive) | 104% (inactive) | 87.7% (inactive) | 95.6% (inactive)
NS(=O)(=O)c1cc2c(cc1Cl)NC=NS2(=O)=O | 103% (inactive) | 103% (inactive) | 108% (inactive) | 96.2% (inactive)
CCOC(=O)N1CCC(=C2c3ccc(Cl)cc3CCc3cccnc32)CC1 | 106% (inactive) | 104% (inactive) | 54.3% (inactive) | 6.05% (active)
CCC(C)(C)n1nnnc1C(c1cc2ccc(C)cc2[nH]c1=O)N1CCN(c2ccccc2)CC1 (centres undefined) | 86% (inactive) | 84.3% (inactive) | 76.6% (inactive) | 91.7% (inactive)
CCOc1ccc(-c2nc(NC(=O)Cc3cccc(OC)c3)sc2C)cc1 | 93.7% (inactive) | 80.5% (inactive) | 99.6% (inactive) | 83.1% (inactive)
c1cc(-c2n[nH]c3ccc(-c4n[nH]c(C5CCCN5)n4)cc23)ccc1CNC1CC1 (centres undefined) | 88.8% (inactive) | 84.8% (inactive) | 70.2% (inactive) | 31.7% (inactive)
CO/C=C(/C(=O)OC)c1ccccc1COc1c(C)c(-c2ccc(C)cc2C)nn1C | 46.5% (inactive) | 15% (active) | 6.33% (active) | 10.3% (active)
Nc1nc(NC2CC2)c2ncn([C@H]3C=C[C@@H](CO)C3)c2n1 | 94.3% (inactive) | 107% (inactive) | 97% (inactive) | 83.8% (inactive)
Cc1cc(C)c(Nc2ccnc(Nc3ccc(C#N)cc3)n2)c(C)c1 | 103% (inactive) | 99.4% (inactive) | 92.4% (inactive) | 86.6% (inactive)
c1ccc(Nc2cc(Nc3cc(-c4ccccc4)[nH]n3)nc3ccnn23)cc1 | 67.4% (inactive) | 59.7% (inactive) | 8.39% (active) | 10.5% (active)
c1ccc(-c2ccnc(C3CCN(CC45CNCC4C5)CC3)n2)cc1 (centres undefined) | 82.4% (inactive) | 91.2% (inactive) | 71.4% (inactive) | 134% (inactive)
O=C(NC1CCNCC1)c1ccc(Nc2nccc(-c3ccc(Cl)cc3)n2)cc1 | 98% (inactive) | 10% (active) | 37.4% (inactive) | 6.07% (active)
Cc1nc2ccccc2n1Cc1ccc(Cl)cc1 | 106% (inactive) | 76.5% (inactive) | 76.5% (inactive) | 5.04% (active)
Fc1ccc([C@@H]2CCNC[C@H]2COc2ccc3c(c2)OCO3)cc1 | 101% (inactive) | 15.3% (active) | 5.94% (active) | 3.06% (active)
CCCCOC(=O)c1c(C)cnc2ccccc12 | 90.5% (inactive) | 98.7% (inactive) | 86.7% (inactive) | 141% (inactive)
CCCOc1ccc(C(F)(F)F)cc1NC(=O)c1nc2nccc(C)n2n1 | 91.7% (inactive) | 90% (inactive) | 62% (inactive) | 84.4% (inactive)
COc1c(C)c2c(c(O)c1C/C=C(\C)CCC(=O)O)C(=O)OC2 | 102% (inactive) | 107% (inactive) | 88% (inactive) | 94.6% (inactive)

SMILES | growth ([1]; 25 µM) | growth ([1]; 100 µM) | growth ([2]; 25 µM) | growth ([2]; 100 µM)
CC(C)Nc1cc2c(cn1)nc(Nc1cc(Cl)cc(C#N)c1)n2C1CCNCC1 | 97.8% (inactive) | 106% (inactive) | 106% (inactive) | 79.1% (inactive)
CO[C@H]1C[C@H](O[C@H]2[C@H](C)O[C@@H](O[C@@H]3/C(C)=C/C[C@@H]4C[C@@H](C[C@]5(C=C[C@H](C)[C@@H](C6CCCCC6)O5)O4)OC(=O)[C@@H]4C=C(C)[C@@H](O)[C@H]5OC/C(=C\C=C\[C@@H]3C)[C@]54O)C[C@@H]2OC)O[C@@H](C)[C@@H]1O | 93.1% (inactive) | 88.5% (inactive) | 101% (inactive) | 125% (inactive)
Cc1cccnc1Nc1cn2cc(-c3cccc(OCC(F)(F)F)n3)ccc2n1 | 96.5% (inactive) | 86.9% (inactive) | 119% (inactive) | 8.06% (active)
NC(=O)c1cccc(CN2Cc3ccccc3OC3(CCN(Cc4c[nH]c5cnccc45)CC3)C2)c1 | 85% (inactive) | 96.6% (inactive) | 54.2% (inactive) | 71.2% (inactive)
COc1ccc2cc1Oc1ccc(cc1)C[C@H]1c3cc(c(OC)cc3CCN1C)Oc1c(OC)c(OC)cc3c1[C@H](C2)N(C)CC3 | 33.4% (inactive) | 20.6% (inactive) | 3.29% (active) | 3.62% (active)
O=C(c1ccc(Nc2nccc(-c3ccc(C(F)(F)F)c(Cl)c3)n2)cc1)N1CC(O)C1 | 97.7% (inactive) | 106% (inactive) | 103% (inactive) | 131% (inactive)
COc1ccc(CCN(C)CCCC(C#N)(c2ccc(OC)c(OC)c2)C(C)C)cc1OC (centres undefined) | 110% (inactive) | 98.5% (inactive) | 76.9% (inactive) | 98.8% (inactive)
Cc1cc(Cl)ccc1NC(=S)N(C)C | 98.6% (inactive) | 88.2% (inactive) | 106% (inactive) | 147% (inactive)
Cn1c(O)nnc1Cn1ccc(C(F)(F)F)c(Oc2cc(Cl)cc(C#N)c2)c1=O | 106% (inactive) | 106% (inactive) | 92.7% (inactive) | 90.8% (inactive)
C=CC[C@@H]1/C=C(\C)C[C@H](C)C[C@H](OC)[C@H]2O[C@@](O)(C(=O)C(=O)N3CCCC[C@H]3C(=O)O[C@H](/C(C)=C/[C@@H]3CC[C@@H](O)[C@@H](OC)C3)[C@H](C)[C@@H](O)CC1=O)[C@H](C)C[C@@H]2OC | 103% (inactive) | 105% (inactive) | 84.5% (inactive) | 48.1% (inactive)
COC(=O)N[C@H](C(=O)N[C@@H](Cc1ccccc1)[C@@H](O)CN(Cc1ccc(-c2ccccn2)cc1)NC(=O)[C@@H](NC(=O)OC)C(C)(C)C)C(C)(C)C | 114% (inactive) | 108% (inactive) | 88.9% (inactive) | 105% (inactive)
COc1ccc(-c2nn3c(-c4ccco4)nnc3s2)cc1OC | 104% (inactive) | 96% (inactive) | 97% (inactive) | 55.2% (inactive)
CCN(CC)CCNc1nc(Nc2cccc(OC)c2)c2cnn(-c3ccccc3)c2n1 | 76.3% (inactive) | 17.5% (active) | 5.18% (active) | 4.88% (active)
COc1ccc(-c2cnc3c(-c4ccccc4)c(-c4ccccc4)nn3c2N)cc1OC | 93.2% (inactive) | 83.3% (inactive) | 86.3% (inactive) | 70.2% (inactive)
CN(C)CCNC(=O)c1csc(Nc2ccc(Cl)c(Cl)c2)n1 | 92.7% (inactive) | 83.6% (inactive) | 47.4% (inactive) | 62.3% (inactive)
C[C@H](CS)C(=O)N1CCC[C@H]1C(=O)O | 109% (inactive) | 91.7% (inactive) | 77.5% (inactive) | 95.8% (inactive)
CCOc1ccccc1NC(=O)Cn1c(=O)n(Cc2ccccc2)c(=O)c2c(C)c(C(=O)N(C)C)sc21 | 92.1% (inactive) | 108% (inactive) | 104% (inactive) | 109% (inactive)
CC(C)(C)Nc1ncc2nc(Nc3cccc(C(F)(F)F)c3)n(CC3CCNC3)c2n1 (centres undefined) | 94.5% (inactive) | 91.5% (inactive) | 114% (inactive) | 3.65% (active)
O=c1c(Cl)c(OCc2ccc(Cl)nc2)cnn1-c1ccc(Cl)c(Cl)c1 | 92.2% (inactive) | 103% (inactive) | 61.7% (inactive) | 62.1% (inactive)
Cn1cc(CN2CCc3c(c(C(=O)NCc4nccs4)nn3Cc3ccccc3)C2)c2ccccc21 | 89.7% (inactive) | 101% (inactive) | 88.4% (inactive) | 32.5% (inactive)
CCOc1cc(C(C)(C)C)ccc1C1=N[C@@](C)(c2ccc(Cl)cc2)[C@@](C)(c2ccc(Cl)cc2)N1C(=O)N1CCN(CCCS(C)(=O)=O)CC1 | 99.6% (inactive) | 101% (inactive) | 86.9% (inactive) | 99.8% (inactive)
CC(C)(C)[S@@](=O)N1Cc2cc(C(=O)NCCc3ccncc3)nc(-c3cccc(-c4ccccc4)c3)c2[C@H]1CCO | 82.6% (inactive) | 102% (inactive) | 67.6% (inactive) | 52.9% (inactive)
COc1cccc(OC2CCN(C(=O)c3cc(C(C)(C)C)nn3Cc3ccccc3)CC2)c1 | 82.9% (inactive) | 93.8% (inactive) | 87.4% (inactive) | 118% (inactive)
